According to PubChem BioAssay (NCATS):
Several values for one entry are separate records, joined by “and”; a condition that tells them apart may be missing. Identical values can stand only once. Records with an inconclusive call do not appear. Where a call stands in place of a potency, no number is given. Activity calls are given as the source filed them. Unless noted, the call rests on the fitted dose curve; in most records, active means well fitted curve in the direction sought with a large enough effect; inconclusive means small, poorly fitted or top-dose-only effect, or another doubt; inactive means no such curve, though single readings can be large; an effect the other way counts as inactive or inconclusive.

Experiments:
[1] = AP1 Signaling Pathway (AID 357; active means well fitted curve in either direction with a large enough effect, not every such curve was filed as active;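 further: ME-180 reporter cells stimulated with EGF at its EC50 level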)
Summary of the method: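 Cells are seeded overnight, exposed to compound titrations and an EC50 level of EGF for 5 hours at 37 °C, then loaded with CCF4 dye for 2.5 hours. Beta-lactamase activity under the AP-1 element is read as a blue/green ratio.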

[2] = target: Cytochrome P450 1A2 (Homo sapiens) (UniProt P05177); assay: p450-cyp1a2 (AID 410; calls by dose curve; further: potency means the concentration at half of the fitted maximal effect)
Summary of the method: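 Luminescent readout of luciferin formed from Luciferin-ME by human CYP1A2; data normalized against complete inhibition by 57 uM furafylline. Enzyme 20nM, substrate 100uM at Km, 100mM KPO4 buffer, 60 min reaction at room temperature.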

[3] = Stat Signaling Pathway (AID 446; active means well fitted curve in either direction with a large enough effect, not every such curve was filed as active;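 further: ME-180 cervical cancer cells given 40 pM IL-6 alongside compound; SIE-controlled beta-lactamase reporter measured as 460/530 nm FRET emission ratio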)
Summary of the method: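 Screening format detects activators and inhibitors alike: ME-180 SIE-bla cells stimulated at 40 pM IL-6 for 5 hrs with compound, then dual-emission beta-lactamase read at 405 nm excitation.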

[4] = target: Glucocorticoid receptor (Homo sapiens) (UniProt P04150); assay: GR-EFC Redistribution (AID 451; calls by dose curve; further: potency means the concentration at half of the fitted maximal effect); conditions: CHO-K1 GR-EFC translocation, beta-gal luminescence, 2 h
Glucocorticoid receptor (Homo sapiens), sequence (P04150 whole entry, looked up, the tested form may be a part): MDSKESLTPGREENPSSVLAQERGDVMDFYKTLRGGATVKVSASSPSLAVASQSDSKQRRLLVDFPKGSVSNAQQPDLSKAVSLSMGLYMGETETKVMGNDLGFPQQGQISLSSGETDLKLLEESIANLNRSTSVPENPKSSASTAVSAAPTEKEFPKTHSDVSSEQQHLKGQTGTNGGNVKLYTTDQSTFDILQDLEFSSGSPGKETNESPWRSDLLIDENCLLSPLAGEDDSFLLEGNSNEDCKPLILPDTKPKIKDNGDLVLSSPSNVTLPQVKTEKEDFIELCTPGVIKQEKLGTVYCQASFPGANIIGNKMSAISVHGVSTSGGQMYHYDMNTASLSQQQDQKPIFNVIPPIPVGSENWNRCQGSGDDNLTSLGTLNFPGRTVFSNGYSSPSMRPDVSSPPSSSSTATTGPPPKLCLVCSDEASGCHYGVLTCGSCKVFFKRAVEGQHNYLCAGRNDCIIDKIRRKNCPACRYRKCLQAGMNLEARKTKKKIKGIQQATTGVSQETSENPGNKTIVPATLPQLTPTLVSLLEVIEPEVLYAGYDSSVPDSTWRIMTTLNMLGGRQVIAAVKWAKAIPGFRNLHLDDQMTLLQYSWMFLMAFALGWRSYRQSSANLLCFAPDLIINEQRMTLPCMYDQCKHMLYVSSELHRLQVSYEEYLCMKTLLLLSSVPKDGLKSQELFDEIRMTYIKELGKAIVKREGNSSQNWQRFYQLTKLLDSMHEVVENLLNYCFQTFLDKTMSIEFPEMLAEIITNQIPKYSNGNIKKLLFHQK
Summary of the method: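 CHO-K1 cells stably expressing nuclear-localized β-gal enzyme acceptor and GR fused C-terminally to the enzyme donor fragment; ligand-driven nuclear translocation restores β-gal by complementation. Compounds titrated up to 46 uM final, 2 h at 37 °C; luminescence read.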

[5] = target: Mitogen-activated protein kinase 10 (Mus musculus) (UniProt Q61831); assay: JNK3 AlphaScreen Assay (AID 530; active means well fitted curve in either direction with a large enough effect, not every such curve was filed as active;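 further: kinase came from lysate of stimulated human HepG2 cells; signal reports phosphorylation of biotinylated GST-cJun 1-79 at Ser73 with 10 µM ATP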)
Summary of the method: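 Inhibitors reduce antibody binding to phosphorylated biotin-cJun, lowering AlphaScreen luminescence. Lysates from HepG2 cells pre-activated by IL-1beta plus TNF-alpha supplied JNK3; compounds were titrated.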

[6] = target: 3',5'-cyclic-AMP phosphodiesterase 4B (Homo sapiens) (UniProt Q07343); assay: qHTS Assay for Inhibitors of PDE-IV (AID 607; active means well fitted activation curve with a large enough effect in the main read-out, with a control signal flat, not every such curve was filed as active)
3',5'-cyclic-AMP phosphodiesterase 4B (Homo sapiens), sequence (Q07343 whole entry, looked up): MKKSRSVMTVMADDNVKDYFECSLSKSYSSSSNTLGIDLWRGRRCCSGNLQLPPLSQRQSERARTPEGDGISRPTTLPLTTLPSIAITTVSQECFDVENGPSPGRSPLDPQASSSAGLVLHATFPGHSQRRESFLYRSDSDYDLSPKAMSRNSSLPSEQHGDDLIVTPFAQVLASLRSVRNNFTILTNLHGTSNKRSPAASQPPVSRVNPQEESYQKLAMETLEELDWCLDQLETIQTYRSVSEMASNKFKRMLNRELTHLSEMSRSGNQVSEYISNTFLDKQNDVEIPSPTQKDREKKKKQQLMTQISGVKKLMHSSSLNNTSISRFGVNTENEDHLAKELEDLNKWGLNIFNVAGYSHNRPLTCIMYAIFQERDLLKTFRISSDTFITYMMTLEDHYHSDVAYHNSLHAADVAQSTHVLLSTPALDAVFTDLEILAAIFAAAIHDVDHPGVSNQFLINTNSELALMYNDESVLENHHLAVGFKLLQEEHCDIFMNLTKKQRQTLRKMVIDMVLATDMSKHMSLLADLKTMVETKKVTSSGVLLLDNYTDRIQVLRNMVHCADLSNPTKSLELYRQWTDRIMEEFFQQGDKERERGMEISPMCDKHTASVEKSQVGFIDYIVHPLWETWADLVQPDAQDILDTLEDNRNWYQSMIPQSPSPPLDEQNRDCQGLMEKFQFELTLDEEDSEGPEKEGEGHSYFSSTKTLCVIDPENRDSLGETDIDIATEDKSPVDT
Summary of the method: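 The readout is membrane depolarisation from a cAMP-sensing CNG channel, detected with a potential dye at ex 535/em 590. Cells were HEK293-derived (endogenous PDE-IV) at 1000 cells/well, titrated up to 22.9 uM final.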

[7] = target: Cytochrome P450 3A4 (Homo sapiens) (UniProt P08684); assay: qHTS Assay for Activators of Cytochrome P450 3A4 (AID 885); further: nearly all actives have a fitted effect of over 65% in size; further: potency means the concentration at half of the fitted maximal effect
Cytochrome P450 3A4 (Homo sapiens), sequence (P08684 whole entry, looked up): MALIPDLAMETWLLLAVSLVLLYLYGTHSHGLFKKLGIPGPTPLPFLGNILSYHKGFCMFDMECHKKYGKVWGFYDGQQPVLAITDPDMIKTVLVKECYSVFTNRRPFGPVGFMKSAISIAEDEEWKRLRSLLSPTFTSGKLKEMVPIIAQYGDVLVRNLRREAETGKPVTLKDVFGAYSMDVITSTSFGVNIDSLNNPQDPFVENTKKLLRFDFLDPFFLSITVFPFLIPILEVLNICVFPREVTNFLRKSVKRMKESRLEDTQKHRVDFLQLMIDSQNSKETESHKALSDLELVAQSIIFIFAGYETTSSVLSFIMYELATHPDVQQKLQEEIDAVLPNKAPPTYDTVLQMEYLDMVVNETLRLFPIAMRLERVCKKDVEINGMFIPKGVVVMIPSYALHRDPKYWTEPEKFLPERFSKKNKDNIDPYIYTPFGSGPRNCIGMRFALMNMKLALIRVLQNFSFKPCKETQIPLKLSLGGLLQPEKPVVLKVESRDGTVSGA
Summary of the method: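 Steps: enzyme/substrate mix dispensed; compound added, 10 min RT; NADPH regeneration solution added, 60 min RT; luciferin detection buffer stops reaction; 20 min later luminescence measured.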

[8] = qHTS Assay for Lipid Storage Modulators (AID 1519; calls by dose curve); conditions: Drosophila S3 cells, BODIPY lipid droplet/cell ratio, laser cytometry, cells loaded with oleic acid
Summary of the method: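 Cells seeded at 5,000 per well were treated with compounds over a concentration series and loaded with oleic acid (400 uM, as added). Lipid droplet fluorescence (488 nm excitation, 500-530 nm channel) was read by laser-scanning cytometry and normalized to 20 uM Triacsin C.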

[9] = target: DNA repair nuclease/redox regulator APEX1 (Homo sapiens) (UniProt P27695); assay: qHTS Validation Assay for Inhibitors of the Human Apurinic/apyrimidinic Endonuclease 1 (APE1) (AID 1705;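 further: TAMRA fluorescence gain over two minutes as APE1 cuts a quenched THF abasic duplex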)
DNA repair nuclease/redox regulator APEX1 (Homo sapiens), sequence (P27695 whole entry, looked up): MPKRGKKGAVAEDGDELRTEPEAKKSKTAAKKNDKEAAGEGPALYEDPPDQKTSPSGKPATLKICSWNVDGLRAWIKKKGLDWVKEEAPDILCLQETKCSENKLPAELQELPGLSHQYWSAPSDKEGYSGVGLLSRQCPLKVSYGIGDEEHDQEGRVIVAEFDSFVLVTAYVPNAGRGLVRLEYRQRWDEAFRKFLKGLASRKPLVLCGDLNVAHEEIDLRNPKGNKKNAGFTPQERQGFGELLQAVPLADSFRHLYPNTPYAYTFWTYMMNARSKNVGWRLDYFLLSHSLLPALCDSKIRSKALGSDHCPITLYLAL
Summary of the method: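 Endonuclease activity of human APE1 is followed as dequenching when the enzyme incises a tetrahydrofuran abasic site in a short duplex labelled 5'-TAMRA/3'-BHQ-2 (50 nM final), after 15 min enzyme–compound preincubation at room temperature.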

[10] = target: ATP-dependent DNA helicase Q1 (Homo sapiens) (UniProt P46063); assay: qHTS Validation Assay for Inhibitors of RecQ-Like Dna Helicase 1 (RECQ1) (AID 2353)
ATP-dependent DNA helicase Q1 (Homo sapiens), sequence (P46063 whole entry, looked up): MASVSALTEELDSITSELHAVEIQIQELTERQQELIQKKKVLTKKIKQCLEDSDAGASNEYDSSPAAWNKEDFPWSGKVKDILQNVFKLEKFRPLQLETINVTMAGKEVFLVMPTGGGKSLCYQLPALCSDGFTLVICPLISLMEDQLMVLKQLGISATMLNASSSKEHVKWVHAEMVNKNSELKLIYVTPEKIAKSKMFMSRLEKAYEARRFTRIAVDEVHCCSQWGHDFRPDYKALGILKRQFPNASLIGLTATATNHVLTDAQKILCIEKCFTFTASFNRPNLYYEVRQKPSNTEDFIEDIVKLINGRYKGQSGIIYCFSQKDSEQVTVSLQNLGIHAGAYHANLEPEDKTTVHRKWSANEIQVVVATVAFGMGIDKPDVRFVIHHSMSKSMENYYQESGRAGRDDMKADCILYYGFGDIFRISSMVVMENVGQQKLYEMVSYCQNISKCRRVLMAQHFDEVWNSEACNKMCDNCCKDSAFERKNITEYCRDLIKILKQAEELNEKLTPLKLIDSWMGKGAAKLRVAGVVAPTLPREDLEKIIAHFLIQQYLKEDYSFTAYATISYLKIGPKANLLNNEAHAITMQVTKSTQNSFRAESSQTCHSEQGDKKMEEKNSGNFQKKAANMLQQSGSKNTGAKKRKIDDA
Summary of the method: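 50 nM RECQ1T1 preincubated 15 min with compound in Tris pH 8.0 buffer with MgCl2, DTT, Tween-20 and 2.5 ug/ml poly(dI-dC); started with 200 nM TAMRA/BHQ-2 forked duplex and 2 mM ATP. Unwinding read as fluorescence (525/598 nm), two reads 2 h apart.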

[11] = target: Voltage-gated inwardly rectifying potassium channel KCNH2 (Homo sapiens) (UniProt Q12809); assay: qHTS Assay for Small Molecule Inhibitors of the Human hERG Channel Activity (AID 588834);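 further: top concentration of the series differs between compounds; lower thallium flux fluorescence means stronger hERG block; nearly all actives have a fitted effect of over 50% in size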
Voltage-gated inwardly rectifying potassium channel KCNH2 (Homo sapiens), sequence (Q12809 whole entry, looked up): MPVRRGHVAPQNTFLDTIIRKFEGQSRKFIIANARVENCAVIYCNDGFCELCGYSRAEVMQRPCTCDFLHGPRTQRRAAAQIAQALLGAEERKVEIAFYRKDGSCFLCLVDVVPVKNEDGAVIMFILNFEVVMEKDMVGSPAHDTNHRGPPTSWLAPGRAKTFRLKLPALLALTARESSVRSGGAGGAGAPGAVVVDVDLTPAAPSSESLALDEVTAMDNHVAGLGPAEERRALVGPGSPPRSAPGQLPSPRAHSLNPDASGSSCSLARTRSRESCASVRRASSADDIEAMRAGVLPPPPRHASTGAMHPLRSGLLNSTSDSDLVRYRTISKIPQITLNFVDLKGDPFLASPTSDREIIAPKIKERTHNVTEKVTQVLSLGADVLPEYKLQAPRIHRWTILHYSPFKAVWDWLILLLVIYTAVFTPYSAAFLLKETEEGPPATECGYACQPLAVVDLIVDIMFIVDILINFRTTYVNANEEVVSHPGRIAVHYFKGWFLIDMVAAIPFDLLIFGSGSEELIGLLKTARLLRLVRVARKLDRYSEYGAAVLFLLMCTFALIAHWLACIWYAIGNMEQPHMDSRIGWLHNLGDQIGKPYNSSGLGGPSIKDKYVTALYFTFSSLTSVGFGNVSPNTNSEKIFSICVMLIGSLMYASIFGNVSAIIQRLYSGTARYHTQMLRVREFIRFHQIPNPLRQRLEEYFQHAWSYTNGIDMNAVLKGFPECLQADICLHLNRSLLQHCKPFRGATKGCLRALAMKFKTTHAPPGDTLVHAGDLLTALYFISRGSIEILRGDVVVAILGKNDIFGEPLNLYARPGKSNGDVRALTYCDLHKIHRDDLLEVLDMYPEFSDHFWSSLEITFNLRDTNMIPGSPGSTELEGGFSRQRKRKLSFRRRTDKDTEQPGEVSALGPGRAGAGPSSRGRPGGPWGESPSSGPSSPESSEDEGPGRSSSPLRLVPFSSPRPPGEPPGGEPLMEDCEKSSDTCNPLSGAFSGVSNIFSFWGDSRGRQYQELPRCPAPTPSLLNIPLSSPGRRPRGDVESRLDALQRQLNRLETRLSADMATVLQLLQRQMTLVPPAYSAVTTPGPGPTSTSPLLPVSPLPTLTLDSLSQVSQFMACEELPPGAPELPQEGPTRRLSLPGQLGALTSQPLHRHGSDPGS
Summary of the method: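 Measured: FluxOR fluorescence after thallium stimulation in U2OS cells transduced with hERG by baculovirus. Compounds pre-incubated around 10 min; medium Opti-MEM with 2% FCS. AC50 from Hill equation.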

[12] = target: Lysosomal acid glucosylceramidase (Homo sapiens) (UniProt P04062); assay: Glucocerebrosidase-p2 (AID 348; in the data active means potency below about 10 µM; further: potency means the concentration at half of the fitted maximal effect); conditions: purified GBA, blue fluorogenic substrate, 40 min
Lysosomal acid glucosylceramidase (Homo sapiens), sequence (P04062 whole entry, looked up): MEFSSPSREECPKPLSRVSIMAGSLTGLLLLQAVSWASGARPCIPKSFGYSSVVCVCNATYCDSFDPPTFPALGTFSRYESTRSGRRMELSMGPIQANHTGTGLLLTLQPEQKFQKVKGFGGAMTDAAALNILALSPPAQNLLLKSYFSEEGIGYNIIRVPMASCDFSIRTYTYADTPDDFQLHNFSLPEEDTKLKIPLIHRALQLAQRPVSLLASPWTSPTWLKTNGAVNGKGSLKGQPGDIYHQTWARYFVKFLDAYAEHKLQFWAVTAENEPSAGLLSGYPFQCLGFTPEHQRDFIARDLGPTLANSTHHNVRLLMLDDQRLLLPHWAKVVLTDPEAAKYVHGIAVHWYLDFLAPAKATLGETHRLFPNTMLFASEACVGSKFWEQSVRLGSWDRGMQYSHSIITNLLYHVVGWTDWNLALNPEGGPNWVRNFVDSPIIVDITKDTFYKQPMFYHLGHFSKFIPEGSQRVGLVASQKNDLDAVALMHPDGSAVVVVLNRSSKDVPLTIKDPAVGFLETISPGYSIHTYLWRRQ
Summary of the method: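 Compounds titrated from 0.6 nM upwards against 0.2 nM enzyme in pH 5.9 citric acid/KH2PO4, taurocholate, tween-20; blue fluorogenic substrate 80 uM, 40 min room temperature, stopped and read Ex 365/Em 440 for AC50.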

[13] = Primary qHTS for small molecule stabilizers of the endoplasmic reticulum resident proteome: Secreted ER Calcium Modulated Protein (SERCaMP) assay (AID 1508630)
Summary of the method: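 GLuc-SERCaMP-expressing SH-SY5Y cells, pretreated 16 h with compound, are challenged with thapsigargin to empty ER calcium stores; after 4 h, coelenterazine is added directly to the medium and luminescence is imaged.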

[14] = NFAT Signaling Pathway (AID 444; active means well fitted curve in either direction with a large enough effect, not every such curve was filed as active;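 further: carbachol stimulus at about its EC50 of 1 µM final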); conditions: Jurkat NFAT-bla M1, carbachol, beta-lactamase ratio, 5 h; at 7.69 µM (top of the series)
Summary of the method: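 Jurkat cells carrying an NFAT-driven β-lactamase reporter and co-transfected muscarinic M1 receptor were treated with compound plus carbachol (1 uM final, an EC50 level) for 5 h at 37 °C. CCF4 loading followed for 1 h at RT; 460/530 nm ratio gave %activity.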

[15] = target: Cytochrome P450 3A4 (Homo sapiens) (UniProt P08684); assay: qHTS Assay for Inhibitors and Substrates of Cytochrome P450 3A4 (AID 884); further: nearly all actives have a fitted effect of over 50% in size; further: potency means the concentration at half of the fitted maximal effect
Summary of the method: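 20 nM human CYP3A4 with 25 uM Luciferin-PPXE (at KM) in 200 mM KPO4, preincubated 10 min with compound; NADPH regeneration started a 60 min RT reaction. Luciferin detected by luminescence, normalized to 57 uM ketoconazole as full inhibition.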

[16] = Confirmation and Secondary Assay for Modulators of Hemoglobin Beta Chain Splicing at IVS2 705 locus (AID 930);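 further: HeLa cells stably expressing the EGFP-705 splicing reporter; GFP fluorescence per well restored by corrected splicing of the IVS2-705 intron in EGFP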
Summary of the method: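 Fluorescence gain (488 nm laser, 500-520 nm PMT) reflects restored correct splicing of a mutant IVS2-705 intron inside EGFP in stably transfected HeLa cells after 2-day compound treatment.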

[17] = target: Ubiquitin carboxyl-terminal hydrolase 1 (Homo sapiens) (UniProt O94782); assay: Inhibitors of USP1/UAF1: Pilot qHTS (AID 504865); further: potency means the concentration at half of the fitted maximal effect; nearly all actives have a fitted effect of over 35% in size
Summary of the method: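 Kinetic fluorescence assay: 1nM USP1/UAF1, 15 min compound preincubation, then 150nM Ub-Rho; 480/540 nm.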

[18] = Confirmation and Secondary Assay for Modulators of Hemoglobin Beta Chain Splicing at IVS2 654 locus (AID 910);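 further: per-well total GFP intensity by laser scanning cytometry after 2-day treatment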
Summary of the method: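 HeLa cells stably carrying EGFP interrupted by mutant beta-globin IVS2-654 intron (CMV-driven) were treated with compound for 2 days at 37C; corrected splicing was scored as total peak GFP intensity per well (488 nm excitation, 500-520 nm emission).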

[19] = measured here: cell count channel max response
[20] = measured here: lipid channel max response

With `O=C(OC1CCN(CCCl)CC1)C(c1ccccc1)c1ccccc1` the outcome [1] was “inactive”, the Potency [2] was 12.6 µM (active) and the outcome [3] was “inactive”. The Potency [4] was > 46 µM (inactive), the outcome [5] was “inactive” and the Potency [6] was “inactive”. The Potency [7] was “inactive”, the activity change, negative = inhibition ([8]; at 57.5 µM (top of the series)) was 0.755% (inactive) and the max response [8, 19] was -17.2%. For the same compound, the max response [8, 20] was -14.8%, the Potency [9] was “inactive” and the outcome [10] was “inactive”. For the same compound, the Potency [11] was “inactive”.

For `O=C(NC[C@@H]1CCCCN1)c1cc(OCC(F)(F)F)ccc1OCC(F)(F)F`, the activity change, negative = inhibition ([8]; at 25.7 µM (top of the series)) was -0.787% (inactive), the max response [8, 19] was -18.7% and the max response [8, 20] was -19.7%.

For `CC(C)[C@@]1(NC(=O)[C@@H]2C[C@@H]3c4cccc5[nH]cc(c45)C[C@H]3N(C)C2)O[C@@]2(O)C3CCCN3C(=O)[C@H](Cc3ccccc3)N2C1=O` (some centres not stated), the activity change, negative = inhibition ([8]; at 57.5 µM (top of the series)) was -0.282% (inactive), the max response [8, 19] was -13.2% and the max response [8, 20] was -14.4%. The Potency [9] was “inactive”, the outcome [10] was “inactive” and the Potency [11] was “inactive”.

With `O=C(c1ccco1)N1CCC2(CC1)CN(Cc1ccncc1)C2` the Potency [12] was > 11.4 µM (inactive), the outcome [1] was “inactive” and the outcome [3] was “inactive”. For the same compound, the Potency [4] was > 46 µM (inactive), the outcome [5] was “inactive” and the Potency [6] was “inactive”. For the same compound, the outcome [13] was “inactive”.

For `CN1CC[C@@]2(CCCN(C(=O)c3csnn3)C2)C1`, the Potency [12] was > 11.4 µM (inactive), the outcome [1] was “inactive” and the activity change, negative = inhibition [14] was -23.3% (inactive). The outcome [3] was “inactive”, the Potency [4] was > 46 µM (inactive) and the outcome [5] was “inactive”. For the same compound, the Potency [6] was “inactive” and the outcome [13] was “inactive”.

For `COc1cc2c(cc1-c1cc3cc4ccoc4cc3oc1=O)OCO2`, the Potency [15] was 0.398 µM (active), the Potency [7] was “inactive” and the Potency [16] was “inactive”. The activity change, negative = inhibition ([8]; at 57.5 µM (top of the series)) was 16.5% (inactive), the max response [8, 19] was 6.63% and the max response [8, 20] was 25.9%. For the same compound, the Potency [17] was 50.1 µM (active).

For `C[C@H](CCC(=O)O)[C@H]1CC[C@@H]2[C@H]3CC[C@H]4C[C@@H](O)CC[C@@]4(C)[C@H]3CC[C@]21C`, the activity change, negative = inhibition ([8]; at 25.7 µM (top of the series)) was 2.39% (inactive), the max response [8, 19] was -11.2% and the max response [8, 20] was -8.48%.

In the case of `O=C(Nc1ccccc1)N1CCC2(CC1)CCN(C(=O)Oc1ccccc1)CC2`, the Potency [12] is reported as > 11.4 µM (inactive), the outcome [1] is reported as “inactive” and the Potency [2] is reported as “inactive”. For the same compound, the activity change, negative = inhibition [14] was 5.23% (inactive), the Potency [4] was > 46 µM (inactive) and the outcome [5] was “inactive”. The Potency [6] was “inactive”, the Potency [15] was “inactive” and the Potency [7] was 10 µM (active). The outcome [13] was “inactive”.

With `C[N+]1(C)C2CC(OC(=O)C(CO)c3ccccc3)CC1C1OC12` (configuration not stated) the Potency [15] was “inactive”, the activity change, negative = inhibition ([8]; at 57.5 µM (top of the series)) was 0.686% (inactive) and -2.43% (inactive) and the max response [8, 19] was 53.9% and -15.4%. The max response [8, 20] was 52.9% and -17%, the Potency [9] was “inactive” and the outcome [10] was “inactive”. The Potency [11] was “inactive”.

For `CC(=O)OC1CC2C(C)(C)C(=O)C=C[C@]2(C)C2CC[C@]3(C)C(=CC(=O)OC3c3ccoc3)[C@]12C` (some centres not stated), the Potency [15] was 15.8 µM (active), the Potency [7] was “inactive” and the Potency [18] was “inactive”. For the same compound, the Potency [16] was “inactive”, the activity change, negative = inhibition ([8]; at 57.5 µM (top of the series)) was -3.77% (inactive) and the max response [8, 19] was 5.48%. The max response [8, 20] was 6.78%.

For `CN1C[C@H](C(=O)N[C@]2(C)O[C@]3(O)[C@H]4CCCN4C(=O)[C@H](Cc4ccccc4)N3C2=O)C[C@H]2c3cccc4[nH]cc(c34)C[C@@H]21`, the activity change, negative = inhibition ([8]; at 25.7 µM (top of the series)) was -4.57% (inactive), the max response [8, 19] was -15.1% and the max response [8, 20] was -19.9%.

With `COc1ccc2cc1Oc1ccc(cc1)C[C@H]1c3cc(c(OC)cc3CCN1C)Oc1c(OC)c(OC)cc3c1[C@@H](C2)N(C)CC3` the activity change, negative = inhibition ([8]; at 25.7 µM (top of the series)) was -4.24% (inactive), the max response [8, 19] was -9.67% and the max response [8, 20] was -10.6%.

With `CC(C)CN1CCCC2(CCN(C(=O)Oc3ccccc3)CC2)C1` the Potency [12] was > 11.4 µM (inactive), the outcome [1] was “inactive” and the outcome [3] was “inactive”. For the same compound, the Potency [4] was > 46 µM (inactive), the outcome [5] was “inactive” and the Potency [6] was “inactive”. For the same compound, the Potency [7] was “inactive” and the outcome [13] was “inactive”.

For `O=C(Oc1ccccc1)N1CCC2(CCN(Cc3ccncc3)CC2)CC1`, the Potency [12] was > 11.4 µM (inactive), the outcome [1] was “inactive” and the Potency [4] was > 46 µM (inactive). The outcome [5] was “inactive”, the Potency [6] was “inactive” and the Potency [7] was “inactive”. The outcome [13] was “inactive”.
